# Measured values from PubChem BioAssay (EPA / NIEHS).
# Where “and” joins values, the source holds several entries; their conditions need not be identical. Identical values can stand only once. Inconclusive results are not listed. Calls of active or inactive are those of the source. How the source made its calls, unless noted: active means hit-call score of the fitted dose curve at least 0.9, where 1 is the maximum; inconclusive means response in the unintended direction; inactive means score below 0.9.
# Legend:
# [1] = target: Retinoic acid receptor alpha (Homo sapiens) (UniProt P10276); assay: ATG_RARa_TRANS: Attagene TRANS-FACTORIAL HepG2 Assay for human Retinoic Acid Receptor alpha (RARa) (AID 2283005)
# In short: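 HepG2 cells transiently transfected with multiple reporter units expressing chimeric RARα-GAL4 fusion, with GAL4-UAS-driven reporters. After 24 h compound exposure, reporter mRNA induction quantified by RT-PCR and capillary electrophoresis with fluorescent labeling; gain-of-signal fitted relative to DMSO control.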
# [2] = target: Peroxisome proliferator-activated receptor gamma (Homo sapiens) (UniProt P37231); assay: ATG_PPARg_TRANS: Attagene TRANS-FACTORIAL HepG2 Assay for human Peroxisome Proliferator-activated Receptor-gamma (PPARg) (AID 2283007)
# In short: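 Transient transfection of HepG2 with GAL4-UAS-driven reporter units; chemical dosing 24 h; total RNA → oligo(dT) RT → PCR with reporter primers → 6-FAM primer extension → HpaI digest 2 h 37 C → capillary electrophoresis. Positive direction vs DMSO.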
# [3] = target: Nuclear receptor subfamily 1 group I member 2 (Homo sapiens) (UniProt O75469); assay: ATG_PXR_TRANS: Attagene TRANS-FACTORIAL HepG2 Assay for human Pregnane X Receptor (PXR) (AID 2283008)
# In short: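 HepG2 cells transiently transfected with GAL4-UAS reporter units and PXR-Gal4 chimera, exposed 24 h. Reporter mRNA quantified by RT-PCR, fluorescent labelling, HpaI digestion and capillary electrophoresis; gain of signal vs DMSO.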
# [4] = target: human Retinoic Acid Receptor gamma (RARg), RARG (gene 5916) (UniProt P13631); assay: ATG_RARg_TRANS: Attagene TRANS-FACTORIAL HepG2 Assay for human Retinoic Acid Receptor gamma (RARg) (AID 2283009)
# In short: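 HepG2 transiently transfected with GAL4-UAS reporter units and chimeric NR-Gal4 constructs; 24 h compound exposure. Reporter mRNA quantified by RT-PCR, FAM labeling, HpaI digestion and capillary electrophoresis; gain-of-signal versus DMSO.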
# [5] = target: human Peroxisome Proliferator-activated Receptor delta (PPARd), PPARD (gene 5467) (UniProt Q03181); assay: ATG_PPARd_TRANS: Attagene TRANS-FACTORIAL HepG2 Assay for human Peroxisome Proliferator-activated Receptor delta (PPARd) (AID 2283002)
# In short: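 Measured quantity: GAL4-UAS reporter transcript induction in HepG2 after 24 h chemical dosing, with NR-Gal4 chimeras supplied by transient transfection. Detection by RT-PCR and capillary electrophoresis; upward fit against DMSO.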
# [6] = target: human RAR-related Orphan Receptor beta (RORb), RORB (gene 6096) (UniProt Q92753); assay: ATG_RORb_TRANS: Attagene TRANS-FACTORIAL HepG2 Assay for human RAR-related Orphan Receptor beta (RORb) (AID 2283010)
# In short: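 HepG2 cells transiently transfected with GAL4-UAS reporter units expressing chimeric NR-Gal4 protein; reporter mRNA measured 24 h after dosing by RT-PCR, 6-FAM labelling and capillary electrophoresis. Gain-of-signal fitted relative to DMSO baseline.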
# [7] = target: human Retinoic Acid Receptor beta (RARb), RARB (gene 5915) (UniProt P10826); assay: ATG_RARb_TRANS: Attagene TRANS-FACTORIAL HepG2 Assay for human Retinoic Acid Receptor beta (AID 2283004)
# In short: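 HepG2, transient MRTU transfection, NR–Gal4 chimera, 24 h treatment; RT-PCR plus CE fluorescence detection of reporter mRNA; gain of signal vs DMSO.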
# [8] = read-out: Intercellular Adhesion Molecule 1 (ICAM1), ICAM1 (gene 3383); assay: BSK_3C_ICAM1: BioMAP Diversity Plus: 3C Assay for Intercellular Adhesion Molecule 1 (ICAM1) Biomarker Activity (AID 2283003; active means hit-call score of the fitted dose curve at least 0.9, where 1 is the maximum; inactive means score below 0.9); conditions: primary human endothelial cells (HUVEC); actives raise or lower the signal
# In short: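 HUVEC primary cells stimulated under 3C conditions; ICAM1 measured by ELISA 24 h after compound dosing. Curves fitted bidirectionally against the DMSO baseline. Overt cytotoxicity checked by SRB staining of parallel cultures.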
# [9] = BSK_3C_Proliferation: Cell Proliferation Assessment in the BioMAP Diversity Plus: 3C Assay (AID 2283006; active means hit-call score of the fitted dose curve at least 0.9, where 1 is the maximum; inactive means score below 0.9;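 on AC50: potency may reflect either rise or fall in cell number versus DMSO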); conditions: primary human endothelial cells (HUVEC)
# In short: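 Subconfluent HUVEC (3C system) cultured with chemical; relative cell number read at 48 h by sulforhodamine B total-protein staining (0.1% SRB after 10% TCA fixation, 560 nm). Bidirectional fit relative to DMSO.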
# Sequence of Nuclear receptor subfamily 1 group I member 2 (Homo sapiens) (O75469 whole entry, looked up, the tested form may be a part): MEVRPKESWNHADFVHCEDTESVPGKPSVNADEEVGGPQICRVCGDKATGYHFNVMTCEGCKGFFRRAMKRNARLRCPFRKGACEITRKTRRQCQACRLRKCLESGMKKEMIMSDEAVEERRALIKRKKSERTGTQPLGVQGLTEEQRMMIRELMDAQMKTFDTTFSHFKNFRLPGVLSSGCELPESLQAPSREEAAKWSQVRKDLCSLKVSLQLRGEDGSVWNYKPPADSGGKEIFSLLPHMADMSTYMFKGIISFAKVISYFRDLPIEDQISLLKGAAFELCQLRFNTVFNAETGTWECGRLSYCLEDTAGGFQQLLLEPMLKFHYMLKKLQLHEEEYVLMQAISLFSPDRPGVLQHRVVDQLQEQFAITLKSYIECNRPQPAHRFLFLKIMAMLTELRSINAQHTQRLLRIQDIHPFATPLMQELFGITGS
# Sequence of human RAR-related Orphan Receptor beta (RORb), RORB (gene 6096) (Q92753 whole entry, looked up, the tested form may be a part): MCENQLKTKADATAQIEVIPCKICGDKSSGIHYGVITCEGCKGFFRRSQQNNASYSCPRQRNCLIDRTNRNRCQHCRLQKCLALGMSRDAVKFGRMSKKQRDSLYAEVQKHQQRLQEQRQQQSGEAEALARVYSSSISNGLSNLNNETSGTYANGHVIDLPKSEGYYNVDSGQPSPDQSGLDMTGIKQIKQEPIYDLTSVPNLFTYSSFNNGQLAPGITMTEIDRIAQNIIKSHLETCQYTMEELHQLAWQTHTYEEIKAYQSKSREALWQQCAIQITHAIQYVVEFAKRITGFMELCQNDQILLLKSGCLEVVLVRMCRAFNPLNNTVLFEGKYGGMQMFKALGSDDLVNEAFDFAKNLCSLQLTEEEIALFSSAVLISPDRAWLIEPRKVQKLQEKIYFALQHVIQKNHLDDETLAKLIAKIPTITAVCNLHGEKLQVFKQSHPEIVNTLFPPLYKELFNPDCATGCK
# Sequence of Peroxisome proliferator-activated receptor gamma (Homo sapiens) (P37231 whole entry, looked up, the tested form may be a part): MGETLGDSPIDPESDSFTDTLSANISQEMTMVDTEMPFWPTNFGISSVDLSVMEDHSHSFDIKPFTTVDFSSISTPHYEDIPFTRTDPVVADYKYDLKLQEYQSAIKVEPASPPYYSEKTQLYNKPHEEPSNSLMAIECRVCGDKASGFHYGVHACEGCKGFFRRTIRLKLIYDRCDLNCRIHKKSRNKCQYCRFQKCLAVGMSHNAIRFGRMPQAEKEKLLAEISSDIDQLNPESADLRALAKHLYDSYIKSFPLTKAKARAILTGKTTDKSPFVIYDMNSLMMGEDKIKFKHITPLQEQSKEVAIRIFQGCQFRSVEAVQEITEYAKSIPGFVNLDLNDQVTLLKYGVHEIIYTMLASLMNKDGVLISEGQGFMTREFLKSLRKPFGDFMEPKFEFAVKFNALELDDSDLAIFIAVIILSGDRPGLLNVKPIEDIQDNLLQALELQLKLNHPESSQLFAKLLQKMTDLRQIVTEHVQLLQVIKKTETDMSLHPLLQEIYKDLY
# Sequence of human Retinoic Acid Receptor gamma (RARg), RARG (gene 5916) (P13631 whole entry, looked up, the tested form may be a part): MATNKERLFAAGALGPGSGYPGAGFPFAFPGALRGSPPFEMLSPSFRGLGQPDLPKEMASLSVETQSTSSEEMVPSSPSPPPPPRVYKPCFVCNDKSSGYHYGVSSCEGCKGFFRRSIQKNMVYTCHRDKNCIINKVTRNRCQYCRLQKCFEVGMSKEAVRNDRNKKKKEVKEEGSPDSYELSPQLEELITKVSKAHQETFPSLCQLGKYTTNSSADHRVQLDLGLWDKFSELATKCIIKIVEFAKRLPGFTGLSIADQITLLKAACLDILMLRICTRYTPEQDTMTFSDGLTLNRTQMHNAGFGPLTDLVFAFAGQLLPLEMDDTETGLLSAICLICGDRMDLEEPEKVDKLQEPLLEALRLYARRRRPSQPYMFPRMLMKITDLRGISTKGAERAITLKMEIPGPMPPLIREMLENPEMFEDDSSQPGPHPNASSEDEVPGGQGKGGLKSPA
# Sequence of Retinoic acid receptor alpha (Homo sapiens) (P10276 whole entry, looked up, the tested form may be a part): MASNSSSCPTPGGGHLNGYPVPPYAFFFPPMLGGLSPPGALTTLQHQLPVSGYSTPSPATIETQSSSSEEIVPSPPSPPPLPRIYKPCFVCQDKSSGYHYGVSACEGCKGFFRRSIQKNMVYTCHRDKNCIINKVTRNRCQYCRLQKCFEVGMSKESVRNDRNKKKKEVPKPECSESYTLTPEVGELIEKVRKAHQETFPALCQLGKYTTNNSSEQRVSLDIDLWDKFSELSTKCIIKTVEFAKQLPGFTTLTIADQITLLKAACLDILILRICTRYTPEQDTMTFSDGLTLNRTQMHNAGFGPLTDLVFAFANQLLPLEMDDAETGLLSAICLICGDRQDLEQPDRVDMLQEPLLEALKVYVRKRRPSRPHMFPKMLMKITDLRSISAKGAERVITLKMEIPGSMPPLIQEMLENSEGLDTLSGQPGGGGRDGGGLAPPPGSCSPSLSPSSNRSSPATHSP
# Sequence of human Peroxisome Proliferator-activated Receptor delta (PPARd), PPARD (gene 5467) (Q03181 whole entry, looked up, the tested form may be a part): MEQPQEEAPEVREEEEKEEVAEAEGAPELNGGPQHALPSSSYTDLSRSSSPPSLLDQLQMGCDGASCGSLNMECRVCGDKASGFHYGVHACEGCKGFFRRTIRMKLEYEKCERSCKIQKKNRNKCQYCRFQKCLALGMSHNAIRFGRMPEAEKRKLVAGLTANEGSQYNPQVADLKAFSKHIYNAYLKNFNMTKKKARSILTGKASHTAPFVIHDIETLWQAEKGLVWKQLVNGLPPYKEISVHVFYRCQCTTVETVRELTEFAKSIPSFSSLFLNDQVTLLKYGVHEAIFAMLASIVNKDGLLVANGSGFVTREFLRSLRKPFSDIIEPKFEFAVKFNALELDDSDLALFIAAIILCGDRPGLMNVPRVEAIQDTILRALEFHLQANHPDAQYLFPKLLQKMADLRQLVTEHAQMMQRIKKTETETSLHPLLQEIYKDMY
# Sequence of human Retinoic Acid Receptor beta (RARb), RARB (gene 5915) (P10826 whole entry, looked up, the tested form may be a part): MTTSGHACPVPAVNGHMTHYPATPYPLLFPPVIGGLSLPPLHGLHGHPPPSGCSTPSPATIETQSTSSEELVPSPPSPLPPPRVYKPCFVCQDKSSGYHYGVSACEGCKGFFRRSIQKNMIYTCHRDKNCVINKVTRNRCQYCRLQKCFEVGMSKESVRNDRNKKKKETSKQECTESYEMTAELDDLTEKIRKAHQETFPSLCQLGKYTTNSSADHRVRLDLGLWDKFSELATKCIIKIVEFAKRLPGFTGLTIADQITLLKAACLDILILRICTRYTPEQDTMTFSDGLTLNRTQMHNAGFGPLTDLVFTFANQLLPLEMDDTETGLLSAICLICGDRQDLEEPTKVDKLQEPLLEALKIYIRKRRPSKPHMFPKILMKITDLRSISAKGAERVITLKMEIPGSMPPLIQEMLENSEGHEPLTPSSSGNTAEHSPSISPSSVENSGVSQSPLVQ
smiles,measurement,setting,value
CC(C)CCOCCC(C)C,outcome,[1],inactive
O=C(C=C(O)C(F)(F)F)C(F)(F)F,outcome,[2],inactive
same,outcome,[3],inactive
same,outcome,[4],inactive
CCCCCCCCC(C)=O,outcome,[5],inactive
same,outcome,[3],inactive
CCOCCOCC,outcome,[2],inactive
same,outcome,[3],inactive
same,outcome,[6],inactive
NNC(=O)CCCCC(=O)NN,outcome,[5],inactive
same,outcome,[4],inactive
same,outcome,[6],inactive
CCC(C)c1nccnc1OC (configuration not stated),outcome,[7],inactive
same,outcome,[1],inactive
same,outcome,[2],inactive
c1ccc2c(c1)CCC2,outcome,[4],inactive
C/C=C/C(=O)C1=C(C)CCCC1(C)C,AC50,[2],64.7 µM (active)
same,AC50,[3],19.8 µM (active)
CCN(CCC#N)c1ccccc1,outcome,[7],inactive
same,outcome,[1],inactive
same,outcome,[2],inactive
same,AC50,[3],38.1 µM (active)
same,outcome,[4],inactive
same,outcome,[6],inactive
OCC(CO)(CBr)CBr,outcome,[8],inactive
same,outcome,[9],inactive
CCOC(=O)c1nc(C(Cl)(Cl)Cl)n(-c2ccc(Cl)cc2Cl)n1,AC50,[2],40.4 µM (active)
same,AC50,[3],7.68 µM (active)
NCc1cccc(CN)c1,outcome,[2],inactive
FC(OC(F)(F)C(F)(F)C(F)(F)F)C(F)(F)F (configuration not stated),outcome,[5],inactive
same,outcome,[2],inactive
same,outcome,[6],inactive
COCC1CCC(CO)CC1 (configuration not stated),outcome,[2],inactive
same,outcome,[3],inactive
same,outcome,[4],inactive
FC1(F)C=CC(F)(F)C1(F)F,outcome,[7],inactive
same,outcome,[2],inactive
same,outcome,[3],inactive
CCCC=O,outcome,[7],inactive
same,outcome,[1],inactive
same,outcome,[3],inactive
same,outcome,[4],inactive
same,outcome,[6],inactive
NNc1nc(-c2ccc([N+](=O)[O-])cc2)cs1,outcome,[5],inactive
same,AC50,[2],5.61 µM (active)
same,outcome,[4],inactive
COc1ccc(C#N)cc1,outcome,[2],inactive
same,outcome,[3],inactive
same,outcome,[4],inactive
same,outcome,[6],inactive
CCCCCCCCCCCC(=O)NCCCN(C)C,outcome,[3],inactive
C=CC(F)(F)C(F)(F)C(F)(F)C(F)(F)F,outcome,[2],inactive
same,outcome,[3],inactive
CCCCCCCCCCCC,outcome,[8],inactive
same,outcome,[1],inactive
same,AC50,[9],36.1 µM (active) and 31 µM (active)
same,outcome,[2],inactive
same,outcome,[3],inactive
same,outcome,[4],inactive
O=CC(F)(F)C(F)(F)C(F)(F)F,outcome,[5],inactive
same,outcome,[2],inactive
same,outcome,[6],inactive
